The campaign covered roughly 52,000 compounds. About 4,300 (8.3%) were called active. Rule as the data show it: active = survival mostly below about 52% (no sharp cut-off); inactive = mostly above about 56%. Only a selection was taken, and actives are over-represented in it overall.
Test system: DeltatarO mutant
Assay: growth inhibition of S. aureus wild type versus tarO mutant, primary screen, teichoic acid synthesis inhibitors, RN4220, OD600 (AID 463173)
Conditions: OD600, 18 h, hits give low values, screened at 18.75 µg/mL (by protocol)

| SMILES | survival |
| --- | --- |
| O=C(CSc1ncc(-c2ccccc2)[nH]1)Nc1cccc(C(F)(F)F)c1 | 12% (active) |
| COc1ccc(NC(=O)CSc2oc(-c3ccc(F)cc3)nc2S(=O)(=O)c2ccc(C)cc2)c(OC)c1 | 61% (inactive) |
| O=c1[nH]c2nonc2nc1/C=C(\O)c1ccccc1 | 15% (active) |
| Cc1cc(C)c(NC(=O)Nc2csc3c2CCCC3)c(C)c1 | 78% (inactive) |
| CC(C)CCSc1nnc2n(-c3ccccc3)c(=O)c3c4c(sc3n12)CC(C)CC4 (centres undefined) | 70% (inactive) |
| CCCCN(CCCNC(=O)CN1N=C(c2ccc(C)cc2)CCC1=O)c1ccccc1 | 92% (inactive) |
| CN=CC1=C(O)C(C(=O)OC)C(C)(C)CC1=O (centres undefined) | 74% (inactive) |
| COc1cc(-c2nc3sccn3c2Nc2c(C)cccc2C)ccc1O | 125% (inactive) |
| Cc1ccc(NS(=O)(=O)c2ccc3c(c2)CCCN3C(=O)C2CCC2)c(C)c1 | 85% (inactive) |
| Cc1cc(C(=O)O)c(CN2CCCC2)o1 | 74% (active) |
| CCOC(=O)c1ccc(NC(=O)CS(=O)(=O)Cc2nc(-c3ccc(C)cc3)oc2C)cc1 | 95% (inactive) |
| Cc1[nH]c2c(C)cccc2c1CCNC(=O)c1cc2ccccc2oc1=O | 86% (inactive) |
| CC(C)N(C(=O)CSc1nnc(CSc2ncccn2)n1C)C(C)C | 58% (inactive) |
| CC(NC1=NCCN1)C(=O)O (centres undefined) | 97% (inactive) |
| COC(=O)c1cc(NC(=O)CCc2c(C)nc3c4c(C)cc(C)nc4nn3c2C)cc(C(=O)OC)c1 | 56% (active) |
| CN(C)C(=O)CSc1ccc(-c2ccc(F)cc2)nn1 | 92% (inactive) |
| CCOc1ccc(CCNC(=O)c2sc3nc4n(c(=O)c3c2C)CCCC4)cc1 | 75% (inactive) |
| CCN1CCN(Cc2nc3cc(NC(=O)c4cc(OC)c(OC)c(OC)c4)ccc3n2CC)CC1 | 84% (inactive) |
| Cn1cc(S(=O)(=O)N2CCCCCC2)cc1C(=O)Nc1ccccc1F | 88% (inactive) |
| CCN(C(=O)c1cc2c(=O)oc3ccc(C)cc3c2s1)c1ccccc1C | 63% (inactive) |
| CN1CCN(c2ccc(-c3nc(-c4ccccc4)no3)cc2[N+](=O)[O-])CC1 | 41% (active) |
| O=C(c1ccc(F)cc1)C1CCN(S(=O)(=O)c2ccc(F)cc2)CC1 | 95% (inactive) |
| COC(=O)c1cc(S(=O)(=O)NCC2CCN(Cc3ccc(F)cc3)CC2)cn1C | 109% (inactive) |
| O=S(=O)(c1ccccc1)N1CCCC(c2nc(-c3cccs3)no2)C1 (centres undefined) | 67% (inactive) |

| SMILES | survival |
| --- | --- |
| C#CCN1C(=O)C(O)(CC(=O)c2ccc(OC)c(OC)c2)c2cc(Br)ccc21 (centres undefined) | 78% (inactive) |
| Cc1cccc(N2CCN(S(=O)(=O)c3ccc4oc(=O)c5ncn(C)c5c4c3)CC2)c1C | 77% (inactive) |
| O=C(CSc1nc2ncccc2[nH]1)Nc1cc(F)ccc1F | 86% (inactive) |
| CCc1ccc(-c2nn(CC(=O)NC3CCCC3)c3c2cnc2ccc(C)cc23)cc1 | 37% (active) |
| CC(=O)Nc1ccc(OCC(O)CN2CCN(c3ccc(C)c(Cl)c3)CC2)cc1 (centres undefined) | 76% (inactive) |
| CCc1cccc(NC(=O)CN(c2ccc(C)c(C)c2)S(=O)(=O)c2ccsc2C(=O)OC)c1 | -5% (active) |
| COc1ccc(-n2ccn(CC(=O)Nc3ccccc3C(F)(F)F)c(=O)c2=O)cc1OC | 80% (inactive) |
| CCOc1ccc(NC(=O)N2CCC(CN3CCCCCC3)CC2)cc1 | 115% (inactive) |
| Cc1ccc(C)c(Cn2c(SCC(=O)NCc3ccccc3)nc3ccccc32)c1 | 73% (inactive) |
| O=S(=O)(Nc1nc2n(n1)C(c1ccccc1)C=C(c1ccc(Cl)cc1)N2)c1ccccc1 (centres undefined) | 47% (active) |
| CCCCOc1ccc(Cn2c(=O)sc3ccccc32)cc1OC | -3% (active) |
| CCCCNc1nc2c(S(=O)(=O)c3ccc(C)cc3)nnn2c2ccsc12 | 114% (inactive) |
| CCOCN(C(=O)Cn1c(COC)nc2ccccc21)c1c(C)cccc1CC | 95% (inactive) |
| Cc1cc(C)cc(N2C(=O)CC(c3ccc(C(F)(F)F)cc3)C3=C2COC3=O)c1 (centres undefined) | 72% (inactive) |
| Cn1c(=O)c2c(-c3ccc(Cl)cc3)n(Cc3ccccc3)cc2n(C)c1=O | 40% (active) |
| Cc1ccccc1CN1c2ccccc2-c2nc(SCC(=O)NCc3ccccc3)ncc2S1(=O)=O | 20% (active) |
| COc1cccc(CNS(=O)(=O)c2ccc3c(c2)C(C(C)C)C(=O)N3)c1 (centres undefined) | 129% (inactive) |
| Cn1c(=O)c2c(-c3ccccc3)n3c4ccccc4nc(-c4ccccc4)c3c2n(C)c1=O | 82% (inactive) |
| Cc1ccc(-c2c3c(=O)n(C)c(=O)n(C)c3cn2-c2cc(C)ccc2O)cc1 | 75% (inactive) |
| CCOc1ccc(C(=O)Nc2ccc(OCc3cc(=O)n4cccc(C)c4n3)cc2)cc1 | 55% (inactive) |
| COc1cc(NC(=O)CN2CCCN(S(=O)(=O)c3ccc(F)cc3)CC2)cc(OC)c1 | 74% (inactive) |
| CCCCN(C)C(=O)c1ccc2c(c1)N(Cc1ccc(F)cc1)C(=O)c1ccccc1S2(=O)=O | 118% (inactive) |
| O=C(Nc1cc(Cl)cc(Cl)c1)c1ccc(F)c(S(=O)(=O)N2CCCC2)c1 | 78% (inactive) |
| COc1cccc(NC(=O)CN2CCCN(S(=O)(=O)c3ccc(Br)cc3)CC2)c1 | 58% (inactive) |

| SMILES | survival |
| --- | --- |
| Cc1c(C(=O)N2CCC(c3nc4ccccc4s3)CC2)oc2cc(Br)ccc12 | 107% (inactive) |
| CC(C)CS(=O)(=O)c1oc(-c2ccc(F)cc2)nc1S(=O)(=O)c1ccccc1 | -4% (active) |
| Cc1cc(C)c(NC(=O)C(C)n2c(=O)cc(C)c3c(C)nn(-c4ccccc4)c32)c(C)c1 (centres undefined) | 81% (inactive) |
| Cc1ccc2oc(=O)n(CCCOc3ccccc3Cl)c2c1 | -4% (active) |
| O=C(CCc1ccccc1)NCc1ccco1 | 88% (inactive) |
| Cc1cccc(OC(=O)c2cc(-c3ccc(Cl)cc3)on2)c1C | 106% (inactive) |
| CC(C)CCNC(=O)c1cn(C)c2ccc(S(=O)(=O)N3CCCC3)cc2c1=O | 138% (inactive) |
| O=C(NC1CC(=O)N(c2ccc(Cl)cc2)C1)c1cccs1 (centres undefined) | 71% (inactive) |
| O=C(c1ccc(F)cc1)N1CCN(CCc2ccncc2)CC1 | 84% (inactive) |
| COc1cc(Cl)c(C)cc1NS(=O)(=O)c1c(C)nc2sccn2c1=O | 64% (active) |
| CC(C)Oc1ccc(CNC(=O)c2ccccc2NC(=O)c2nsc3ccccc23)cc1 | 122% (inactive) |
| Nc1c(C(=O)NCc2ccc(Cl)cc2Cl)nnn1Cc1ccc(Br)cc1 | 45% (active) |
| Cc1ccc(-c2nc3nc(C)cc(N4CCN(c5cc(Cl)ccc5C)CC4)n3n2)cc1 | 86% (inactive) |
| Cc1ccc(S(=O)(=O)c2cn(C)c3cc(N4CCN(c5ccccc5)CC4)c(F)cc3c2=O)cc1 | 95% (inactive) |
| COc1ccc(CNC(=O)CC(c2ccc(OC)c(OC)c2)N2Cc3ccccc3C2=O)cc1 (centres undefined) | 87% (inactive) |
| O=C(NCc1ccccc1Cl)c1ccc(CS(=O)(=O)c2ccc(Br)cc2)o1 | 127% (inactive) |
| CSc1ncc(Cl)c(C(=O)Nc2ccc(S(=O)(=O)N3CCCC(C)C3)cc2)n1 (centres undefined) | 79% (inactive) |
| CCCCn1c(=NC(=O)c2c(-c3c(F)cccc3Cl)noc2C)c(C(=O)OCC)cc2c(=O)n3ccccc3nc21 | 170% (inactive) |
| Cc1cccc(NC(=O)CSc2ccc(-c3sc(-c4ccccc4)nc3C)nn2)c1C | 33% (inactive) |
| CN(C)c1cccc(C(=O)Nc2nc3ccc(S(=O)(=O)NC(C)(C)C)cc3s2)c1 | 47% (active) |
| Cc1ccc(CSc2nc3cccnc3n2Cc2ccc(C(=O)NCCc3cccs3)cc2)cc1 | 135% (inactive) |
| CC(C)(Cc1nc2ccccc2[nH]1)c1nc2ccccc2[nH]1 | 97% (inactive) |
| Cc1ccc(NC(=O)C2CCCN(S(=O)(=O)c3cccc4cccnc34)C2)c(C)c1 (centres undefined) | 78% (inactive) |
| O=C(Nc1ccccc1[N+](=O)[O-])c1csnn1 | 73% (inactive) |

| SMILES | survival |
| --- | --- |
| O=C(c1ccccc1)n1nnc2ccccc21 | 106% (inactive) |
| COc1ccccc1-c1nc2c(c(SCc3cc(C)ccc3C)n1)Cc1c(CO)cnc(C)c1O2 | 41% (active) |
| Cc1cccc(N2CCn3c2nc2c3c(=O)n(CCCc3ccccc3)c(=O)n2C)c1 | 76% (inactive) |
| COc1cc2c(=O)c(C(=O)c3ccc(C)c(C)c3)cn(Cc3ccccc3)c2cc1OC | 79% (inactive) |
| CC(C)Cn1c(SCc2cccc(F)c2)nc2ccsc2c1=O | 74% (inactive) |
| CCN1CCN(c2oc(-c3ccc(COc4ccc(C)cc4)o3)nc2C#N)CC1 | 38% (active) |
| COc1ccccc1NC(=O)CC(C)n1nc(C)cc1C (centres undefined) | 67% (inactive) |
| CCN1CCN(C(=O)c2ccc3c(c2)N(Cc2ccccc2)C(=O)c2ccccc2S3=O)CC1 (centres undefined) | 104% (inactive) |
| Cc1cc(Cl)ccc1NC(=O)CN1C(=O)C(=O)c2ccccc21 | 71% (inactive) |
| CC1(C)Oc2ccc3ccc(=O)oc3c2-c2cn[nH]c21 | 69% (inactive) |
| CCN(CC)C(=O)c1sc2c(c1C)c(=O)n(CCc1ccccc1)c(=O)n2Cc1cccc(Cl)c1 | 102% (inactive) |
| Cc1cc(C)cc(NC(=O)CCCn2c(=O)c3cccn3c3ccccc32)c1 | 59% (inactive) |
| COc1ccc(-n2c(=O)[nH]c3cc(C(=O)NCCc4ccccc4)ccc3c2=O)cc1OC | 94% (inactive) |
| CCc1ccc(NC(=O)C(=O)NCC(c2cccnc2)N2CCOCC2)cc1 (centres undefined) | 89% (inactive) |
| CCOc1ccccc1N(CC)C(=O)Cn1ncc2c1-c1ccccc1OC2 | 62% (inactive) |
| COc1ccccc1C(=O)Nc1cc2c(cc1N1CCCC1)n(C)c(=O)c(=O)n2C | 89% (inactive) |
| Cc1ccc(C)c(N2CCN(C(=O)c3cc(S(=O)(=O)N4CCCC4)cn3C)CC2)c1 | 64% (inactive) |
| COc1cccc(/C=C2/SC(=O)N(C)C2=O)c1O | 83% (inactive) |
| Cc1ccc(S(=O)(=O)CCc2nnc(NC(=O)C3CCCN3C(=O)NC3CCCCC3)s2)cc1 (centres undefined) | 72% (inactive) |
| O=c1c2ccccc2nc(-c2ccccc2)n1CCCn1ccnc1 | 107% (inactive) |
| Cc1ccc2nc(SCc3nc(-c4ccccc4C)no3)[nH]c2c1 | 25% (active) |
| CCCC(=O)Nc1cccc(-c2nc3ncccc3o2)c1 | 66% (inactive) |
